PubChem BioAssay AID463173 (ICCB-Longwood Screening Facility, Harvard Medical School, 2010)
Among all 52,000 compounds or so, about 4,300 (8.3%) were called active. The sample as a whole holds a higher share of actives than the screen did. Values without a mark were called inactive. Rule as the data show it: active = survival mostly below about 52% (no sharp cut-off); inactive = mostly above about 56%.

tested on: DeltatarO mutant; test: S. aureus survival, RN4220 and DeltatarO strains – OD600, teichoic acid synthesis inhibitors, primary screen (AID 463173); details: S. aureus RN4220 wild type/DeltatarO growth, OD600, 18 h, active compounds read low, screened at 18.75 µg/mL (by protocol)

Structure (SMILES) | survival
COc1cc(Cl)c(C)cc1NC(=O)c1cc2c(Cl)nc3ccc(C)cc3c2s1 | 64%
CCN(CC)S(=O)(=O)c1ccc2oc(C(=O)N(C)Cc3ccccc3)c(C)c2c1 | 40% (active)
Cc1nc2nc(SCC(=O)NCCc3ccccc3)nn2c(C)c1Cc1c(F)cccc1Cl | 37% (active)
Cc1cccc(C)c1NC(=O)c1oc2c(c1C)-c1nn(Cc3ccccc3)cc1CC2 | 23% (active)
CC(=O)N1c2ccccc2C(=O)C1N1CCN(c2ccc(F)cc2)CC1 (configuration not stated) | 94%
CCCn1c(CCC(=O)Nc2cc(OC)cc(OC)c2)nc2cccnc21 | 78%
COC(=O)c1scc(-c2ccc(C)cc2)c1S(=O)(=O)Nc1cccc(Cl)c1C | 101%
CC(=O)c1ccc(NC(=O)CCc2c(C)nn(-c3ccc4nncn4n3)c2C)cc1 | 91%
Cc1nn2c(=O)cc(COC(=O)c3ccc(NC(=O)COc4ccc(C)c(C)c4)cc3)nc2s1 | 116%
COc1cc(NC(=O)c2cc(Cl)c(OC)c(Cl)c2)ccc1NC(=O)c1cc2ccccc2o1 | 82%
Cc1csc2nc(COc3cccc(NC(=O)c4ccccc4F)c3)cc(=O)n12 | 123%
COC(=O)c1ccc(Cn2c(=O)cc(C)c3c(C)nn(C)c32)cc1 | 66%
CCOc1ccc(-c2ncnn2-c2sc3c(c2C#N)CCCCC3)cc1 | 5% (active)
Cc1ccc(NS(=O)(=O)c2ccc3c(c2)CCN3C(=O)C2CC2)c(C)c1 | 58%
CCCCOC(=O)c1ccc(NC(=O)Cn2nnc3sc4c(c3c2=O)CCCC4)cc1 | 67%
COc1ccc(Cn2ccc3nc(C)c(C(=O)NCc4ccc(C)cc4)cc3c2=O)cc1 | 60%
CC(C)NC(=O)CSc1nc2ccccc2n1CC(=O)NC(C)C | 96%
COc1ccc(C)cc1NC(=O)C1CCN(S(=O)(=O)Cc2ccccc2)CC1 | 67%
CCCOc1ccc(CN2C(=O)C(=O)c3cccc(C)c32)cc1 | 39% (active)
CC1=CC(C)C(/C=N/N=C(N)N)C(C)C1 (configuration not stated) | 71%
COc1ccc(C)cc1NC(=O)N1CCCn2nc(C)cc21 | 73%
CCc1ccc(Nc2nc3ccccc3c3nnc(C)n23)cc1 | 92%

Structure (SMILES) | survival
Cc1ccccc1Nc1c(-c2c[nH]c3ccccc23)nc2ccccn12 | 69%
CCS(=O)(=O)N1CCc2cc(C(=O)NCc3ccccc3OC)ccc21 | 40% (active)
CCOC(=O)c1c(NC(=O)c2ccc(C)cc2)sc2c1CCCCC2 | -2% (active)
CC(=O)Nc1cccc(NC(=O)CCn2cnc3cc(C)c(C)cc32)c1 | 62%
O=C(c1nc(-c2ccc(Cl)cc2)n2c1CCCCC2)N1CCN(c2ccccc2)CC1 | 88%
c1ccc(CNCC2COc3ccccc3O2)cc1 (configuration not stated) | 114%
CCOC(=O)c1c(NC(=O)COc2ccc(F)cc2)sc2c1CCC(C)C2 (configuration not stated) | 70%
COc1ccc(NC(=O)c2ccco2)cc1NC(=O)COc1ccc(Cl)cc1C | 57%
Cc1nc2nc(NC(=O)c3ccc(Cl)cc3)[nH]n2c(=O)c1Cc1ccccc1 | 105%
CCCCOc1ccc(CNC(=O)C2COc3ccc(OC)cc3C2)cc1 (configuration not stated) | 94%
CCC1Oc2ccc(C)cc2N(CC(=O)NCc2ccc(F)cc2)C1=O (configuration not stated) | 70%
Cc1nn(-c2ccc(N3CCCC3)nn2)c(C)c1CCC(=O)Nc1ccccc1 | 83%
COc1cccc(-c2ccc3c(N)c(C(=O)Nc4cc(C(F)(F)F)ccc4OC)sc3n2)c1 | 89%
Cc1ccc2oc(-c3ccccc3C)nc2c1 | 105%
Cn1cc(S(=O)(=O)N2CCCCC2)cc1C(=O)N1CCN(c2ccc(F)cc2)CC1 | 55%
COc1ccc(CC(=O)Nc2cc(-c3nc4cccnc4s3)ccc2C)cc1 | 41% (active)
Cc1ccccc1OC(=O)CSc1nnc(-c2ccc(F)cc2)o1 | 63%
COc1ccc(CCNc2oc(COc3ccc(Cl)cc3)nc2C#N)cc1OC | 74%
O=C(c1noc2c1CCCCC2)N1CCN(c2cccc(Cl)c2)CC1 | 69%
CSc1ccc(CNC(=O)CCn2ccc3cc(S(=O)(=O)N4CCC(C)CC4)ccc32)cc1 | 88%
COc1cccc(C(=O)Nc2nnc(S(=O)(=O)N3CCCc4ccccc43)s2)c1 | 18% (active)
CCc1nnc2c(Nc3cccc(C(C)=O)c3)nc3ccccc3n12 | 92%

Structure (SMILES) | survival
Cc1cccc(NC(=O)c2cc3c(C)nn(-c4ccccc4)c3s2)c1 | 6% (active)
Fc1ccc(Nc2c(-c3c[nH]c4ccccc34)nc3ccccn23)cc1 | 70%
Cc1cc(C)c2[nH]c(=O)c(C(c3nnnn3C(C)(C)C)N(CCc3ccc(F)cc3)Cc3ccco3)cc2c1 (configuration not stated) | 87%
Cc1cccc(-c2nc(CS(=O)CC(=O)NCc3ccc(Cl)cc3)c(C)o2)c1 (configuration not stated) | 61%
Cc1cccc(NC(=O)CSc2ncc3c(n2)-c2ccccc2N(Cc2ccc(F)cc2)S3(=O)=O)c1C | 68%
CC(C)C(=O)OCc1cc(=O)n2nc(C3CC3)sc2n1 | 86%
CCOc1cc(C(=O)N2CCn3c4c(c5cc(C)ccc53)CCCC42)cc(OCC)c1OCC (configuration not stated) | 56%
Cc1ccc(NC(=O)c2ccc(CN3CC(=O)N4CCCCC4C3=O)cc2)cc1C (configuration not stated) | 77%
CCc1ccccc1NC(=O)C1CCN(C(=O)N2CC(C)Oc3ccc(Cl)cc32)CC1 (configuration not stated) | 55% (active)
COc1ccccc1Nc1nc(C)nc(N)c1S(=O)(=O)c1ccccc1 | 84%
CCOc1ccc(NC(=O)NCCN2CCN(c3cc(Cl)ccc3C)CC2)cc1 | 54%
N#Cc1ccc2c(c1)nc1c3cccc4cccc(c(=O)n21)c43 | 72%
Cn1nc(-c2ccccc2F)c2cc(C(=O)NCc3cccc(Cl)c3)sc21 | 41% (active)
CC(C)(C)c1ccccc1NC(=O)CSc1nc(-c2cccs2)cc(C(F)(F)F)n1 | 23% (active)
CCOc1ccccc1CNC(=O)C1CCN(C2=NS(=O)(=O)C(c3ccc(C)c(C)c3)=C2C)CC1 | 84%
CCOc1ccccc1NC(=O)CN(c1cc(C)cc(C)c1)S(=O)(=O)c1c(C)nn(C)c1C | 89%
CCc1ccc(C(c2ccccc2)c2c(C)[nH]c3ccccc23)s1 (configuration not stated) | 25% (active)
N#Cc1c(NC(=O)c2cccs2)sc2c1CCCCC2 | 87%
CCOc1ccc(CNC(=O)c2nn(-c3ccc(OC)cc3)c(=O)c3c2c2ccccc2n3C)cc1 | 101%
O=C(Cn1ncc2c3ccccc3n(Cc3ccccc3)c2c1=O)NCc1ccccc1 | 93%
CCOC(=O)Cc1c(C)nc2cc(-c3ccc(C(C)(C)C)cc3)nn2c1C | -4% (active)
COC(=O)c1ccc([C@H]2Nc3ccc(S(=O)(=O)Nc4cccc(C)c4)cc3[C@H]3C=CC[C@H]32)cc1 | 50%

Structure (SMILES) | survival
CC1CCCN(c2ncnc3c2nnn3C)C1 (configuration not stated) | 75%
CCc1ccc(NC(=O)Cn2c(=O)n(CCC(C)C)c(=O)c3cccnc32)cc1 | 76%
Cc1ccc(CNC(=O)CN2CCN(Cc3ccc(F)cc3)C2=O)cc1 | 95%
COc1ccc(N2CCN(C(=O)CN3C(=O)CSc4c3c(C)nn4-c3ccccc3)CC2)cc1 | 79%
CCOc1ccccc1NC(=O)CCc1c(C)nn(-c2ccc(N3CCOCC3)nn2)c1C | 80%
CCOC(=O)C1=C(CN2CCN(c3ccccc3OC)CC2)NC(=O)NC1c1ccccc1 (configuration not stated) | 70%
O=C(O)/C=C/C(=O)Nc1ccc(-c2nc3ccccc3o2)cc1 | 74%
NNC(=O)C1CCN(S(=O)(=O)c2ccccc2N)CC1 | 95%
O=C(NCc1cccc(Cl)c1)C1CCCN(c2ncnc3onc(-c4ccc(F)cc4)c23)C1 (configuration not stated) | 90%
Cc1ccc(NC(=O)Cn2c(=O)n(CCc3ccccc3)c(=O)c3c4c(sc32)CCCC4)c(C)c1 | 92%
CCn1cc2nc(SCc3ccc(C)cc3)n(CCc3ccccc3)c(=O)c2n1 | 78%
COc1ccc(-c2csc(N(CC(C)C)C(=O)c3cccs3)n2)cc1 | 76%
CCCCNC(=O)c1ccc2c(=O)n(Cc3ccc(OC)cc3)c(=O)[nH]c2c1 | 68%
CCCCOc1ccccc1Cn1c(=O)sc2ccccc21 | -2% (active)
CCc1ccccc1N1CC(c2nc3ccccc3n2CCCOc2ccc(Cl)cc2)CC1=O (configuration not stated) | 41% (active)
COc1ccc2c(c1)Cc1sc(NC(=O)c3cccc(C)c3)nc1-2 | 18% (active)
Cc1c(Cl)cccc1NC(=O)CCn1nc(C)c2c(C)n(-c3ccccc3)nc2c1=O | 92%
CCc1nn(CC(=O)NCc2ccco2)c(=O)c2cc3cc(F)ccc3n12 | 104%
Cc1ccc(-c2nnc(Nc3cccc(O)c3)c3ccccc23)cc1S(=O)(=O)N1CCOCC1 | 78%
O=C(COc1ccc(Cl)cc1Cl)Nc1cccc2cccnc12 | 79%
COc1cccc(/C=C2/SC(=O)N(C)C2=O)c1O | 83%
